Experimental data as given in PubChem BioAssay (NCATS).
Values without a mark were called inactive. Results filed as inconclusive are left out. Where a call stands in place of a potency, no number is given. The source made the active and inactive calls. Calls come from the whole dose curve; as a rule, active = well fitted curve in the direction sought with a large enough effect; inconclusive = small, poorly fitted or top-dose-only effect, or another doubt; inactive = no such curve, though single readings can be large; an effect the other way counts as inactive or inconclusive.

What was measured:
[1] = Primary redox qHTS assay for identification of artifact compounds. (AID 1845223)
How it was run: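 Redox-cycling detection via DTT (250 uM final) oxidation coupled to Amplex Red (25 uM)/HRP (250 mU/mL) in HBSS. 15 min preincubation plus 30 min after DTT, room temperature. Ex/Em 525/598 nm; 4-parameter Hill fit against DMSO and 10 uM DA3003.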

[2] = molecular target: Cytochrome P450 3A4 (Homo sapiens) (UniProt P08684); experiment: qHTS for inhibitors of CYP3A4 against the NCATS DSHEA and TCM libraries (AID 1919971);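 note: inhibition lowers luminescence from luciferin made by CYP3A4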
Cytochrome P450 3A4 (Homo sapiens), sequence (P08684 whole entry, looked up, canonical isoform): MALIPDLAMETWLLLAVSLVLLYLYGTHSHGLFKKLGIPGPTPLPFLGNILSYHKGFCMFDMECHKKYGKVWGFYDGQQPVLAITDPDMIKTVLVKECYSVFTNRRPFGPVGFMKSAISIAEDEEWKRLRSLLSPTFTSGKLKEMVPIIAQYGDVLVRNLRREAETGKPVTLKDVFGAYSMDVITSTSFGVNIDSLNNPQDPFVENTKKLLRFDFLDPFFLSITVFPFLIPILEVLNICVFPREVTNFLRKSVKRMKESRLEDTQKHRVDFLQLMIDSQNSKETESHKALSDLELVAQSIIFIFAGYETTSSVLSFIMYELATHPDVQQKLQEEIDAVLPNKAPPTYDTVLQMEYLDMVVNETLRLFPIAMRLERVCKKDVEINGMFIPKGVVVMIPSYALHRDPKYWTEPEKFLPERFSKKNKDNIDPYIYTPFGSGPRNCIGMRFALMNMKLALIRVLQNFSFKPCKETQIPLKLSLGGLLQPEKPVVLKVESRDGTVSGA
How it was run: (§1)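 Concentration-response screening with isoform-matched pro-luciferin substrates. The CYP reaction was initiated by NADPH regenerating solution and ran 30-45 min in darkness at room temperature.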

[3] = molecular target: Cytochrome P450 2D6 (Homo sapiens) (UniProt P10635); experiment: qHTS for inhibitors of CYP2D6 against the NCATS DSHEA and TCM libraries (AID 1919972)
Cytochrome P450 2D6 (Homo sapiens), sequence (P10635 whole entry, looked up): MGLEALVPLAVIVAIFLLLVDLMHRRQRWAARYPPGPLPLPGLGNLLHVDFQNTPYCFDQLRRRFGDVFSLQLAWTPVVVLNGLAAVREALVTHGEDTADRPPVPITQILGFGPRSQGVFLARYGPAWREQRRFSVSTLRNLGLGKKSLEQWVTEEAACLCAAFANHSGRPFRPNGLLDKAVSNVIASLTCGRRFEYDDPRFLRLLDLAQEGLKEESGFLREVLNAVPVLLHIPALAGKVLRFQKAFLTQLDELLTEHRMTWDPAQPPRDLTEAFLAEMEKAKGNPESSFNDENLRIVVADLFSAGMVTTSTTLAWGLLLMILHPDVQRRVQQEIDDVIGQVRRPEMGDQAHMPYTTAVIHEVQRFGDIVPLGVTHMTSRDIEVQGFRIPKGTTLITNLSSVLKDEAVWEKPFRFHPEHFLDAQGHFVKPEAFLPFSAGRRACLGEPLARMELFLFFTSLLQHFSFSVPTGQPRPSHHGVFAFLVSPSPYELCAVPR
How it was run: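 CYP2D6 enzyme with pro-luciferin substrate in manufacturer buffer (typically 100 mM KPO4), preincubated 15 min RT with substances (most at 19.5 nM upward); NADPH regeneration system (1x) started 30–45 min RT reaction; P450-Glo luminescence read after 30 min; quinidine as intraplate control.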

[4] = molecular target: Cytochrome P450 2C9 (Homo sapiens) (UniProt P11712); experiment: qHTS for inhibitors of CYP2C9 against the NCATS DSHEA and TCM libraries (AID 1919973);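 note: luminogenic pro-luciferin CYP2C9 substrate turned into luciferin with NADPH regeneration; series mostly up to about 34 µM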
Cytochrome P450 2C9 (Homo sapiens), sequence (P11712 whole entry, looked up): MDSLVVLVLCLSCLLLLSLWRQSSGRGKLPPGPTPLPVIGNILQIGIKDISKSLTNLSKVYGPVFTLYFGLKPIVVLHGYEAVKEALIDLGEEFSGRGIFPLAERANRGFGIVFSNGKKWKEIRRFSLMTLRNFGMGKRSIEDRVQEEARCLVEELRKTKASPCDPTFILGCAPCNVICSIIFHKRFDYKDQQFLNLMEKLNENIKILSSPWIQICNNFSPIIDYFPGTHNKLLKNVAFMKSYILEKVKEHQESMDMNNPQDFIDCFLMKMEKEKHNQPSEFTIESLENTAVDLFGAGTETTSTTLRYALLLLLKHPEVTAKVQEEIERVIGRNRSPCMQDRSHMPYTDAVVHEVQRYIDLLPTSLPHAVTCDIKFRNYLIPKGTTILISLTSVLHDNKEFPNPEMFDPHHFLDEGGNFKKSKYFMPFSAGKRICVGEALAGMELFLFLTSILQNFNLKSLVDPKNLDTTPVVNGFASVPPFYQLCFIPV
How it was run: as §1

[5] = molecular target: Cytochrome P450 2C19 (Homo sapiens) (UniProt P33261); experiment: qHTS for inhibitors of CYP2C19 against the NCATS DSHEA and TCM libraries (AID 1919974);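 note: luminescence from luciferin released by CYP2C19 oxidation of a pro-luciferin substrate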; note: potency is the fitted concentration of half-maximal effect
Cytochrome P450 2C19 (Homo sapiens), sequence (P33261 whole entry, looked up): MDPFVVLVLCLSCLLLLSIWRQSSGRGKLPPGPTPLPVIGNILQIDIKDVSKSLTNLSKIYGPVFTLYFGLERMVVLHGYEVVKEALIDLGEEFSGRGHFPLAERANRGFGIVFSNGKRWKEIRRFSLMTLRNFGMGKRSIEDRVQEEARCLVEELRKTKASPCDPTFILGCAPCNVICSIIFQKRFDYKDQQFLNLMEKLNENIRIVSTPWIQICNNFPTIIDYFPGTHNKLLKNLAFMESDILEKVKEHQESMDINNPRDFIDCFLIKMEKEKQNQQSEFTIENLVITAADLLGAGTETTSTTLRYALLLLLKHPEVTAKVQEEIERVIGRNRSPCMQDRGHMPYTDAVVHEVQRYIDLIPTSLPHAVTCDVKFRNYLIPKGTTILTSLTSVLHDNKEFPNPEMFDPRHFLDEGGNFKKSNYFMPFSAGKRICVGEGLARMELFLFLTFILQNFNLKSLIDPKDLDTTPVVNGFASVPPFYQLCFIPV
How it was run: as §1

[6] = KB-3-1 P-gp reporter qHTS against the NCATS DSHEA and TCM libraries (AID 1919975)
How it was run: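 Cell viability qHTS: 500 KB-3-1 cells/well, substances in titration, ~72 h, 37C; luminescent CellTiter-Glo read.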

[7] = qHTS Counterscreen for compound interference against the NCATS DSHEA and TCM libraries (AID 1919978); conditions: firefly luciferase detection reagent interference, luminescence;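 note: compounds preincubated with 1 µM D-luciferin or buffer before detection reagent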
How it was run: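 Interference check: test samples were incubated with D-luciferin (final 1 uM) or buffer only for 15 min, room temperature, in a qHTS titration up to 39.8 uM, then developed with detection reagent and read by luminescence.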

[8] = Dual reporter qHTS for agonist of Pregnane X Receptor (hPXR) against the NCATS DSHEA and TCM libraries: Fluorescence readout (AID 1920058)
How it was run: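 Cells were plated at 2000 per well and allowed to attach for 5 h. Test substances were pinned in and incubated roughly 24 h. CellTiter-Fluor was then added and fluorescence measured after 1 h.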

[9] = molecular target: Nuclear receptor subfamily 1 group I member 2 (Homo sapiens) (UniProt O75469); experiment: Dual reporter qHTS for agonist of Pregnane X Receptor (hPXR) against the NCATS DSHEA and TCM libraries: Luminescence readout (AID 1920059)
Nuclear receptor subfamily 1 group I member 2 (Homo sapiens), sequence (O75469 whole entry, looked up): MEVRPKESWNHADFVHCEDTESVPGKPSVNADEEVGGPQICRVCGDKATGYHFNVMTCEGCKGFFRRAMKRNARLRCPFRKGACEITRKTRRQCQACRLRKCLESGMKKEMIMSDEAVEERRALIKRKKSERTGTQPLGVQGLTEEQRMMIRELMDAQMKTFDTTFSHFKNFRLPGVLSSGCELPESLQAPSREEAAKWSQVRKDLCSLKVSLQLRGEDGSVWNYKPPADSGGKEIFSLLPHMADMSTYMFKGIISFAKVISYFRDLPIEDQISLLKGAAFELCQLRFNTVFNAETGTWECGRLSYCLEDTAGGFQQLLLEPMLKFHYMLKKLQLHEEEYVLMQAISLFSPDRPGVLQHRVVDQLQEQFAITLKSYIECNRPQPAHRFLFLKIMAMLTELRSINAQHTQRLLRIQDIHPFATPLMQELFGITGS
How it was run: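 hPXR-LucHepG2 cells in phenol red-free DMEM with 5% charcoal-stripped FBS, 2000 cells/well, attached 5 h, then exposed 24 h at 37C to compounds; rifampicin as positive agonist control (2.8 nM–92 uM). Luciferase luminescence read.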

[10] = molecular target: Cytochrome P450 1A2 (Homo sapiens) (UniProt P05177); experiment: qHTS for inhibitors of CYPIA2 against the NCATS DSHEA and TCM libraries (AID 1919976);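 note: light from luciferin formed by CYP1A2 from a pro-luciferin substrate; series mostly up to about 37 µM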
Cytochrome P450 1A2 (Homo sapiens), sequence (P05177 whole entry, looked up): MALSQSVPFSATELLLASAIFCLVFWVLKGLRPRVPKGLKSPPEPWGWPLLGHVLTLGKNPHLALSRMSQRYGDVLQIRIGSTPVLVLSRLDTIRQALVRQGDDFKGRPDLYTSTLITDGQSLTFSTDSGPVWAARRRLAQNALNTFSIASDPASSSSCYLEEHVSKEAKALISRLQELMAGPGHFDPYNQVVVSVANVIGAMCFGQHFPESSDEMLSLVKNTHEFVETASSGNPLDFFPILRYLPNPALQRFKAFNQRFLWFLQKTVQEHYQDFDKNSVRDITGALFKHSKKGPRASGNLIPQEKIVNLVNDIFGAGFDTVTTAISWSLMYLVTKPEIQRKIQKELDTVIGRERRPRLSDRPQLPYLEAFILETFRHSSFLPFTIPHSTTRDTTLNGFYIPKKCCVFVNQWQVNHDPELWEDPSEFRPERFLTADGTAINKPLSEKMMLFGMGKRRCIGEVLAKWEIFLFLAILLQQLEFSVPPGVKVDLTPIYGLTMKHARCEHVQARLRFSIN
How it was run: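 Enzyme and pro-luciferin substrate, or substrate alone as no-enzyme background, are pre-incubated with test samples for 15 min at room temperature. NADPH regeneration system (1x final) initiates a 30-45 min dark reaction; luciferase detection reagent follows before luminescence reading.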

For `C[C@@H]1O[C@@H](O[C@H]2[C@H](OC(=O)C34CCC5(C)C(=CCC6C7(C)CC(O)C(O[C@@H]8O[C@H](C(=O)O)[C@@H](O)[C@H](O)[C@H]8O)C(C)(C(=O)O)C7CCC65C)C3CC(C)(C)CC4O)O[C@H](C)[C@@H](O)[C@@H]2O)[C@H](O)[C@@H](O[C@@H]2OC[C@](O)(CO)[C@H]2O[C@@H]2O[C@H](CO)[C@@H](O)[C@H](O)[C@H]2O)[C@H]1O` (stereo not given in full), the redox activity (% of DA3003) [1] was 3.71% [at 11.5 µM].
In the case of `COc1ccc([C@@H]2N[C@H](C(=O)O)Cc3c2[nH]c2ccccc32)cc1CN1CCN(c2ccccc2F)CC1`, the Potency [1] is reported as “inactive”.
For `C=C1CC[C@H]2[C@@H](/C=C(\C)C(=O)[C@@]3(OC(C)=O)C[C@H](C)[C@H](OC(C)=O)[C@@H]3[C@H]1OC(C)=O)C2(C)C`, the Potency [1] was “inactive”.
In the case of `CC12CC34C=CC(=O)C(C)(CCC(=O)O)C3C(CC1C4)O2` (stereo not given), the Potency [1] is reported as “inactive”.
With `CC1=C(/C=C/C(C)=C/C=C/C(C)=C/C=C/C=C(C)/C=C/C=C(C)/C=C/C2=C(C)CCCC2(C)C)C(C)(C)CCC1` the outcome [2] was “inactive”, the outcome [3] was “inactive” and the Potency [4] was “inactive”. For the same molecule, the Potency [5] was “inactive”, the outcome [6] was “inactive” and the max response [7] was -3.35%. For the same molecule, the outcome [8] was “inactive” and the outcome [9] was “inactive”.
For `O=C(OCC12OC1C=CC(OC(=O)c1ccccc1)C2O)c1ccccc1` (stereo not given), the Potency [1] was “inactive”.
In the case of `O=C(O)c1cnn(-c2nc3cc(OC(F)(F)F)c(Cl)cc3[nH]2)c1`, the Potency [1] is reported as “inactive”.
For `C[C@H]1[C@H](C)CC[C@]2(C(=O)O)CC[C@]3(C(=O)O)C(=CCC4[C@@]5(C)CC[C@H](O[C@@H]6O[C@H](C)[C@@H](O)[C@H](O)[C@H]6O)C(C)(C)C5CC[C@]43C)[C@H]12` (stereo not given in full), the Potency [1] was “inactive”.
In the case of `O=C(/C=C/c1ccc(O)cc1)O[C@H]1[C@@H]2C=CO[C@@H](O[C@@H]3O[C@H](CO)[C@@H](O)[C@H](O)[C@H]3O)[C@@H]2[C@@]2(CO)O[C@@H]12`, the Potency [1] is reported as “inactive”.
In the case of `CC1CCC2(C(=O)OC3OC(CO)C(O)C(O)C3O)CCC3(C)C(=CCC4C5(C)CC(O)C(O)C(C)(C(=O)O)C5CCC43C)C2C1(C)O` (stereo not given), the Potency [1] is reported as “inactive”.
With `Oc1cc(O)c2c(c1)OC(c1ccc(O)c(O)c1)C(O)C2` (stereo not given) the outcome [2] was “inactive”, the outcome [3] was “inactive” and the Potency [4] was “inactive”. The Potency [5] was “inactive”, the outcome [6] was “inactive” and the outcome [10] was “inactive”. The max response [7] was 0.755%, the outcome [8] was “inactive” and the outcome [9] was “inactive”.
In the case of `O=C(NCc1ccc(OC(F)(F)F)cc1)C1c2ccccc2C(=O)N1C1CCOCC1` (stereo not given), the Potency [1] is reported as “inactive”.
For `CCCCCCCC(=O)O`, the outcome [2] was “inactive”, the outcome [3] was “inactive” and the Potency [4] was “inactive”. For the same molecule, the Potency [5] was “inactive”, the outcome [6] was “inactive” and the outcome [10] was “inactive”. The max response [7] was 5.32%, the outcome [8] was “inactive” and the outcome [9] was “inactive”.
For `CCCCS(=O)(=O)Nc1ncnc(OCCOc2ncc(Br)cn2)c1-c1ccc(Br)cc1`, the Potency [1] was “inactive”.
In the case of `C[C@H]1[C@H](C)CC[C@]2(C(=O)O)CC[C@]3(C)C(=CC[C@@H]4[C@@]5(C)C[C@@H](O)[C@H](O)[C@@](C)(CO)[C@@H]5CC[C@]43C)[C@H]12`, the Potency [1] is reported as “inactive”, the outcome [3] is reported as “inactive” and the Potency [4] is reported as “inactive”. The Potency [5] was “inactive”, the outcome [6] was “inactive” and the outcome [10] was “inactive”. The max response [7] was 2.22%, the outcome [8] was “inactive” and the outcome [9] was “inactive”.
In the case of `CC(C)=CC/C=C(/C)[C@H]1CC[C@]2(C)[C@@H]1[C@H](O)CC1[C@@]3(C)CC[C@H](O)C(C)(C)[C@@H]3[C@@H](O[C@@H]3O[C@H](CO)[C@@H](O)[C@H](O)[C@H]3O[C@@H]3O[C@@H](C)[C@H](O)[C@@H](O)[C@H]3O)C[C@]12C` (stereo not given in full), the Potency [1] is reported as “inactive”.
In the case of `COc1ccc(C(O[C@@H]2O[C@H](CO)[C@@H](O)[C@H](O)[C@H]2O)C(CO)Oc2ccc(/C=C/CO)cc2OC)cc1O` (stereo not given in full), the Potency [1] is reported as “inactive”.
In the case of `CC1=CCC(C(C)(C)O)CC1` (stereo not given), the outcome [2] is reported as “inactive”, the outcome [3] is reported as “inactive” and the Potency [5] is reported as 3.55 µM (active). For the same molecule, the outcome [6] was “inactive”, the max response [7] was -0.821% and the outcome [8] was “inactive”. For the same molecule, the outcome [9] was “inactive”.
In the case of `CC[C@H]1OC(=O)[C@H](C)[C@@H](OC2C[C@@](C)(OC)[C@@H](O)[C@H](C)O2)[C@H](C)[C@@H](OC2O[C@H](C)C[C@H](NC)[C@H]2O)[C@](C)(O)C[C@@H](C)CN(C)[C@H](C)[C@@H](O)[C@]1(C)O` (stereo not given in full), the Potency [1] is reported as “inactive”.
In the case of `CC1(C)CC[C@]2(C(=O)O)CC[C@]3(C)C(=CCC4[C@@]5(C)C[C@H](O)[C@H](O[C@@H]6OC[C@H](O)[C@H](O)[C@H]6O)[C@@](C)(CO)C5CC[C@]43C)[C@@H]2C1` (stereo not given in full), the Potency [1] is reported as “inactive”.
In the case of `COC(=O)C1C(CC(C)=O)C=CC(O)C12Oc1cc(C)cc(O)c1C2=O` (stereo not given), the Potency [1] is reported as “inactive”.
With `CC12CCC3c4ccc(O)cc4CCC3C1CCC2OC1OC(C(=O)O)C(O)C(O)C1O` (stereo not given) the Potency [1] was “inactive”.
For `COc1cc(/C=C/C(=O)O[C@H]2[C@H](O)[C@@H](CO)O[C@@]2(CO)O[C@H]2O[C@H](COC(=O)c3ccc(O)cc3)[C@@H](O)[C@H](O)[C@H]2O)cc(OC)c1OC`, the Potency [1] was “inactive”.
